Sampled rows, rich in hits. Any-hit rate of the full collection: about 3.4%.
TEAD-YAP inh – TEAD-YAP interaction inhibition; AID 1259422; hit rate 1.4% among 640,000; inhibition, % at 9.12 µM; HEK-TIYL cells, TEAD-Gal4/YAP UAS-luciferase luminescence; in the data active = inhibition above about 32%;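 note: 0% = median of test compound wells and 100% = reference inhibitor wells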
MITF primary – inhibitors of human MITF. O75030. AlphaScreen MITF homodimerization, bead proximity signal. inhibition, % at 2.6 µM. hit rate 0.91% among 650,000; in the data active = inhibition above about 50%;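 note: 0% = vehicle wells with protein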
Target sequence (O75030 whole entry, looked up): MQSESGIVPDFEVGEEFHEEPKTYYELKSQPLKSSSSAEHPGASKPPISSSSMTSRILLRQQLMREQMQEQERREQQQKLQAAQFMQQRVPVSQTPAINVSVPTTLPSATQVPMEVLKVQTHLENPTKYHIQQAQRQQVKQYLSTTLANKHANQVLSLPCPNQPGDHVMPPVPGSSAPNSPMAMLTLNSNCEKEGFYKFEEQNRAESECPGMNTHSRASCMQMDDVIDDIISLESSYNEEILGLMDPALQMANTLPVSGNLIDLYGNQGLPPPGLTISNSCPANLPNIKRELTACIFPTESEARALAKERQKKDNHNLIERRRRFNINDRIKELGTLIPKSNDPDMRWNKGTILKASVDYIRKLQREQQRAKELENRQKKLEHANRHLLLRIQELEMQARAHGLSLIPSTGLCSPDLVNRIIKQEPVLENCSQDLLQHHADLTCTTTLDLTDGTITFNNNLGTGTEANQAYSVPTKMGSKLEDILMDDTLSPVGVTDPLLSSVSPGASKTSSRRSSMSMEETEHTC
GPR151 ag – activators of human GPR151. Q8TDV0. PathHunter beta-arrestin GPR151 cells, luminescence. hit rate 1% among 650,000. activation, % at 11.2 µM; in the data active = activation above about 4.9%;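 note: 0% = median of compound wells and 100% = cells with positive control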
FBW7 act – human FBW7 E3 ligase activation, primary screen | AlphaScreen FBW7–phospho-cyclin E peptide binding, activator screen | AID 1259310 | normalized activity (activation), % at 26.1 µM | hit rate 0.13% among 650,000 | Q969H0; in the data active = normalized activity above about 1.9%;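 note: purified mutant Fbw7 with reduced substrate affinity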
GPR151 conf act – confirmation of human GPR151 activators; shares compounds with GPR151 ag; GPR151 PathHunter beta-arrestin cells, luminescence, 90 min; % of EA-reagent control over plate median; activation, % at 11.2 µM; 6,700 tested, under 10 active;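 active = mean percent activation across replicates above the confirmation screen cutoff of 4.91%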
GPR119 counter – activates human GPR119 in a GPR151 counter-screen; activation, % at 11.2 µM; hit rate 0.3% among 6,700; AID 1508611; shares compounds with GPR151 ag; GPR119 PathHunter beta-arrestin cells, luminescence, 90 min; 0 = compound-well median, 100 = enzyme-acceptor control;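 active = mean percent activation in the counterscreen above 29.09%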;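 note: counterscreen on off-target GPR119 to flag nonselective hits from the GPR151 activator screen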
Numbers without * were called inactive; · = no result given.

SMILES	TEAD-YAP inh	MITF primary	GPR151 ag	FBW7 act	GPR151 conf act	GPR119 counter
COc1ccccc1C(NC(=O)c1nccc2ccccc12)c1nccn1C (stereo unspecified)	-1.7	6.6	6.4*	-0.3	-0.2	-1.0
O=[N+]([O-])c1ccc(CSC2=NCCN2S(=O)(=O)c2ccccc2)cc1	0.6	24.4	5.1*	1.4	0.6	-1.0
CCn1nc(C)c(CN2CCC3(CC2)CC3C(=O)NCc2ccccc2)c1C (stereo unspecified)	7.8	-2.6	5.4*	0.1	0.3	0.1
Cc1ccnc(-n2cccc2CN2CCc3c(nc(N4CCCC4)[nH]c3=O)C2)c1	7.5	5.2	5.0*	0.2	0.1	5.9
CCOc1ccc(/C=C2\C(=O)Nc3ccc(C)cc32)cc1	-4.1	10.6	-1.3	0.1	·	·
CC(C)Oc1ccc(CNC(=O)Cn2c(=O)oc3ccccc32)cc1	-7.6	-0.9	5.3*	-0.1	0.0	6.7
Cc1cc(C)n2nc(SCC(=O)Nc3c(C)nn(-c4ccccc4)c3C)nc2n1	-9.3	-3.1	5.4*	0.1	1.7	2.4
COc1ccc(CCNC(=O)c2cccc(-n3c(=S)[nH]c4cc(Cl)ccc4c3=O)c2)cc1OC	5.1	12.8	5.8*	-0.2	-0.1	4.3
O=C(CSc1n[nH]c(-c2ccncc2)n1)c1ccc(F)cc1	2.6	-7.4	2.2	-0.1	·	·
COc1ccc(CNC(=O)CSc2ccccn2)cc1	-36.6	10.8	-1.1	0.2	·	·
CCN(CC)S(=O)(=O)c1ccc(C(=O)Nc2nnc(-c3ccc(OC)cc3)o2)cc1	3.7	19.8	5.3*	-0.1	0.5	-2.5
O=C(NCCC1=CCCCC1)C1CCCN1S(=O)(=O)c1ccc2ccccc2c1 (stereo unspecified)	0.2	-1.2	-0.7	0.1	·	·
Cc1ccc(Cn2c(CN3CCCC(C)C3)nc3c2c(=O)n(C)c(=O)n3C)cc1 (stereo unspecified)	10.5	-9.7	4.9*	-0.2	0.6	-3.6
O=C(O)CCCN1C(=O)C(=O)/C(=C(\O)c2ccccc2)C1c1ccc(F)cc1 (stereo unspecified)	4.5	29.2	0.3	0.2	·	·
Cc1ccc(NS(=O)(=O)c2c(C)ccc3nsnc23)cc1	6.4	12.5	5.2*	0.7	-1.2	-0.9
CC(=O)Nc1ccc(Nc2ncnc3nc(N4CCc5ccccc5C4)[nH]c23)cc1	-5.7	6.9	-2.4	0.8	·	·
O=C(CSc1nc2ccccc2[nH]1)Nc1cc(Cl)ccc1Cl	1.7	13.3	11.0*	-0.1	-0.3	-6.9
COc1ccc(-c2cc(C(=O)NCc3ccccc3)ccn2)cc1	3.5	-2.8	0.6	0.0	·	·
CCOc1cc(C=O)ccc1OCCOc1ccccc1OC	6.6	-2.1	10.8*	-0.2	1.1	11.9
CC(C)(C)CC(=O)Nc1ccccc1[N+](=O)[O-]	-5.5	0.7	7.0*	0.0	0.4	3.5
COc1ccc(Nc2cc(C)nc3nc(C)nn23)c(OC)c1	7.5	12.9	-0.8	0.2	·	·
CC(=O)Nc1ncc(Cc2cc(Cl)ccc2Cl)s1	19.4	2.7	2.1	0.0	·	·
COC(=O)c1ccc(NC(=O)C(C)N(c2ccc(C)c(C)c2)S(C)(=O)=O)cc1 (stereo unspecified)	-5.7	4.9	1.9	0.0	·	·
CCOC(=O)COc1cc(C)cc2oc(=O)cc(-c3ccccc3)c12	6.6	15.2	5.2*	0.0	-1.0	-12.8
CCc1nc(SCc2cccnc2)c2c(=O)n(C)c(=O)n(C)c2n1	5.7	3.8	8.2*	0.2	0.1	4.4
SMILES	TEAD-YAP inh	MITF primary	GPR151 ag	FBW7 act	GPR151 conf act	GPR119 counter
CCCN1C(=O)/C(=C/c2ccc(OC)cc2)SC1=S	-10.9	9.1	-0.6	-0.1	·	·
CC(CC(=O)Nc1ccc(F)c(Cl)c1)S(=O)(=O)c1ccc2c(c1)OCC(=O)N2 (stereo unspecified)	-9.9	6.4	-1.3	-0.1	·	·
Cc1ccc(NC(=O)CSc2nc(=O)n(Cc3ccco3)c3c2CCC3)cc1F	1.9	-13.6	6.6*	0.0	-1.7	-18.2
CSc1nc2sc3c(c2c(=O)n1-c1ccccc1)CCC3	4.9	6.5	1.3	-0.1	·	·
Cc1nc2ncnn2c(N2CCC(C(=O)Nc3ccc(F)cc3)CC2)c1C	8.4	-11.3	5.4*	-0.3	0.2	8.6
CCCCNC(=O)/C(=C/c1ccccc1)NC(=O)/C=C/c1ccco1	0.3	-8.9	17.5*	0.0	-0.9	-7.6
CCOC(=O)c1c(N2C(=O)C3C4C=CC(C4)C3C2=O)sc2c1CCC(C)C2 (stereo unspecified)	12.1	-1.8	7.3*	-0.3	-0.1	-3.2
COc1ccc(C2C(C(=O)OCCOc3ccccc3)=C(C)NC3=C2C(=O)CCC3)cc1OCc1ccccc1 (stereo unspecified)	9.9	-3.3	-0.3	0.1	·	·
Cc1ccc(CNC(=O)c2cc3c(s2)CS(=O)(=O)C3)cc1	-14.5	-5.8	5.7*	0.0	0.5	10.2
O=[N+]([O-])c1ccc(Sc2nnnn2-c2ccccc2)c([N+](=O)[O-])c1	-9.4	3.4	-0.5	0.5	·	·
CCCCCn1c(SCc2ccncc2)nc2cc(C(=O)NCc3cccc(Cl)c3)ccc2c1=O	2.4	4.8	5.1*	0.0	-0.6	-10.9
CCOC(=O)C1=C(C)N(C)C(c2ccccc2)(C(F)(F)F)NC1=O (stereo unspecified)	8.1	-0.2	-0.1	-0.1	·	·
COc1ccc(CCn2c(=S)[nH]c3cc(C(=O)N4CCC(C(N)=O)CC4)ccc3c2=O)cc1OC	-3.3	14.2	6.1*	0.1	-1.7	-3.6
O=C1CC(c2ccccc2)c2c(ccc3ccccc23)N1 (stereo unspecified)	8.9	12.5	1.3	0.4	·	·
COc1ccccc1Cn1c(=O)c2cccnc2n(CC(=O)Nc2ccccc2)c1=O	1.0	-0.3	7.0*	-0.2	-0.9	-8.0
O=C(Nc1ccc(S(=O)(=O)N2CCCCCC2)cc1)c1ccc(-c2ccccc2)cc1	0.3	1.5	-0.1	-0.2	·	·
COc1cccc2sc(=NC(=O)c3ccc([N+](=O)[O-])o3)n(C)c12	-1.9	-0.2	4.8	0.0	·	·
CC(C)C(=O)OCCN1C(=O)c2cccc3c(N4CCOCC4)ccc(c23)C1=O	-4.6	-0.5	6.6*	0.3	0.5	12.1
Cc1cc(Nc2ccc(Oc3ccccc3)cc2)nc(NCCCN2CCCC2=O)n1	14.8	4.8	6.8*	0.0	-0.9	2.6
CC(C)[C@@H](CO)Nc1ccc2ncc(-c3cccc(N)c3)n2n1	16.6	-10.7	-0.4	-0.6	·	·
OCCNc1ncnc2nc(N3CCN(Cc4ccc5c(c4)OCO5)CC3)[nH]c12	2.3	7.6	0.6	0.0	·	·
c1cnc(Nc2nc(NCc3cccnc3)c3ncn(-c4ccsc4)c3n2)nc1	7.0	-4.5	0.0	0.0	·	·
CCOC(=O)COc1ccc(/C=C2\C=C(c3ccc(Br)cc3)OC2=O)cc1OC	6.5	-13.5	13.2*	0.1	1.8	13.9
COc1cccc(-n2ccc3ccccc32)c1	-7.8	4.0	0.4	-0.2	·	·
Cn1c(=O)c2c(ncn2CC(=O)NCCn2nnn(-c3ccccc3)c2=O)n(C)c1=O	-12.0	0.1	0.9	0.0	·	·
